Bioassay records (PubChem)
NALP3 yeast inh = NALP3 inhibition in yeast | Yeast reconstituted NLRP3/ASC/caspase-1, beta-gal luminescence, 24 h | inhibition, % at 10 µM | actives 0.39% (n = 330,000) | AID 2825;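 active = inhibition of 50% or more; inactive = inhibition below 50%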;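 also: plate controls were induced DMSO wells for no effect and uninduced yeast grown without galactose for full effect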
tim10-1 inh = inhibits growth of tim10-1 mutant yeast | S. cerevisiae tim10-1 ts strain growth, BacTiter-Glo, 24 h | inhibition, % at 20 µM | actives 2.2% (n = 330,000) | AID 463190;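 active = inhibition of at least 40%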;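 also: mutant grown at 25 °C; 0% = DMSO wells with yeast and 100% = wells holding no yeast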
SKKanGAS inh = SKKanGAS growth inhibition | S. pyogenes SKKanGAS, kanamycin growth, BacTiter-Glo, 6 h | inhibition, % at 7.5 µM | actives 1.3% (n = 300,000) | AID 1662;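 active = mean replicate score, as percent of positive control median, at least 50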;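 also: strain carries kanamycin resistance gene driven by streptokinase promoter and grows in 40 µg/ml kanamycin; loss of luminescence reflects streptokinase promoter inhibition or plain growth inhibition; 0% = median of DMSO wells and 100% = positive control at its reference dose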
tim23-1 inh = growth inhibitors of tim23-1 mutant yeast; S. cerevisiae tim23-1 growth, BacTiter-Glo luminescence, 24 h; inhibition, % at 20 µM; actives 1.3% (n = 330,000); AID 463212;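 active = growth inhibition of the mutant yeast at or above 50%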;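 also: temperature-sensitive mutant grown at 25 °C; plate controls were DMSO-treated mutant yeast for no effect and medium wells lacking yeast for full effect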
TIM10 inh = TIM10 yeast growth inhibition; actives 1.4% (n = 330,000); AID 463195; S. cerevisiae TIM10 strain growth, BacTiter-Glo luminescence, 24 h; inhibition, % at 10 µM;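 active = inhibition of 40% or more at the single tested concentration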;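 also: wild-type TIM10 isogenic control strain grown at permissive 25 °C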
PfHsp90 yeast 2 = reduces growth (ATP signal) of yeast expressing P. falciparum Hsp90 | S. cerevisiae expressing PfHsp90, BacTiter-Glo ATP, 48 h; yeast lacking PDR1 and PDR3 efflux regulators | inhibition, % at 9.4 µM | actives 0.32% (n = 310,000);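 active = every replicate shows inhibition above about 80%, whatever the replicate mean, limit read from the data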;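 also: 0% = DMSO neutral controls and 100% = 20 µM radicicol positive controls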
tim10-1 conf = confirmation of tim10-1 mutant yeast growth inhibitors | shares compounds with tim10-1 inh | S. cerevisiae tim10-1 ts strain growth, BacTiter-Glo, 24 h | inhibition, % at 20 µM | actives 56% (n = 7,400) | AID 463213;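 active = inhibition of yeast growth at or above a set limit in either of two repeat tests at 20 µM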;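 also: tim10-1 mutant grown at permissive 25 °C to find synthetic lethal compounds; 0% = DMSO yeast wells and 100% = medium wells without yeast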
tim10 confirm = TIM10 yeast growth inhibition, confirmed; S. cerevisiae tim10 strain growth, BacTiter-Glo luminescence, 24 h; inhibition, % at 10 µM; actives 63% (n = 4,600); shares compounds with TIM10 inh;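 active = inhibition of yeast growth at or above a set limit in either of two replicates at 10 µM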;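 also: this counterscreen used the strain with wild-type TIM10; 0% = yeast with DMSO and 100% = medium wells lacking yeast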
An asterisk follows results filed as active; . = not tested or not shown. In the library only some 4.6% were active in any assay of this set; here they are far more common.

SMILES	NALP3 yeast inh	tim10-1 inh	SKKanGAS inh	tim23-1 inh	TIM10 inh	PfHsp90 yeast 2	tim10-1 conf	tim10 confirm
O=C(c1cccs1)N1N=C(c2ccc(O)cc2)CC1c1ccccc1 (stereo not drawn)	7	25	11	23	6	23	.	.
CC(=O)Nc1ccc(C(=O)OCc2ccc(Cl)c(Cl)c2)cc1	15	50*	-18	23	42*	9	32*	-30
CCO/C=N/Nc1nc(C(F)(F)F)nc2c1cnn2Cc1ccccc1	23	59*	19	40	56*	10	56*	58*
Cc1cc(Br)c(Cl)cc1NC(=O)CN1C(=O)C2C3CC(c4ccccc4)C(C3)C2C1=O (stereo not drawn)	15	52*	7	35	52*	5	43*	5
O=c1c2ccccc2sn1-c1ccccc1	30	86*	100*	32	58*	88*	51*	97*
O=C(CS(=O)c1ccccc1[N+](=O)[O-])Oc1ccc(Br)cc1 (stereo not drawn)	11	81*	5	45	51*	10	64*	54*
O=C(CSc1ccccc1)N1CCN(c2ccc(F)cc2)CC1	6	-8	-5	8	0	2	.	.
C=CCc1ccc(OCCOc2cccc3ccc(C)nc23)c(OC)c1	6	42*	-8	46	52*	.	32*	31*
Cc1cccc(Nc2c([N+](=O)[O-])c(=O)n(C)c3ccccc23)c1	12	17	5	14	-23	-48	.	.
O=C(Oc1ccc(/C=N/O)cc1)c1ccccc1Cl	14	52*	-15	47	57*	3	45*	29
O=C1S/C(=C/c2ccc(N3CCOCC3)o2)C(=O)N1Cc1c(F)cccc1Cl	33	59*	-6	29	24	95*	58*	.
COc1ccc(C=O)c(OCc2cn(CC(=O)c3ccc(O)cc3)nn2)c1	.	.	.	.	.	14	.	.
CCc1ccc2nc(N(CCCN(C)C)C(=O)c3ccc(S(=O)(=O)N4CCc5ccccc5C4)cc3)sc2c1	12	31	19	16	28	.	.	.
COc1cc(OC)cc(C(=O)Nc2ccn(C)n2)c1	11	-13	.	-15	-7	7	.	.
Cn1c(N)c(C(=O)COC(=O)CCCOc2ccc(Cl)cc2Cl)c(=O)n(C)c1=O	14	42*	12	20	20	13	41*	.
CCOC(=O)Cc1csc(NC(=S)NC(=O)c2ccc(Cl)cc2)n1	10	6	-1	3	-2	.	.	.
COc1cccc2oc(-c3ccco3)cc(=O)c12	1	45*	9	41	47*	-12	26	40*
O=C(N[C@@H](Cc1ccc(O)cc1)C(=O)O)c1cccnc1	-3	-1	-5	-12	-3	4	.	.
COc1cccc(C(=O)Nc2ccc(NC(C)=O)cc2)c1	-4	5	5	1	-18	11	.	.
Cc1ccc(NC(=O)c2cc(S(=O)(=O)NCCC3=CCCCC3)ccc2F)cc1	9	50*	16	42	54*	-20	41*	-12
O=c1c2ccccc2nc2c3ccccc3c(NCc3ccccn3)nn12	15	71*	.	35	71*	8	65*	63*
Cc1nc(NC(=S)NC(=O)c2cccs2)ccc1Br	14	2	-14	12	11	-4	.	.
CCCCCC(=O)NC(=S)Nc1ccc(Cl)cn1	3	47*	-6	40	44*	-3	28*	6
COc1cccc(N2CCN(CC(=O)Nc3nc4c(s3)CC(C)CC4)CC2)c1 (stereo not drawn)	8	40*	4	37	40*	15	20	29
C=CCc1cccc(CNc2nc3ccccc3n2CCC)c1O	12	42*	1	40	45*	-16	14	36*
CCCCCCCC(=O)NNC(=O)Cc1ccccc1	6	6	-7	10	-1	8	.	.
